PI4K2A inh = PI4K2A (human) kinase inhibition | Q9BTU6 | purified PI4K2A, ADP-Glo luminescence, 1 h; active compounds read low | activity change, negative = inhibition, % at 76.9 µM | 0.13% of 420,000 active; in the data active means activity change below about -50%; inconclusive means mostly about -30% to -49%;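 further: -100% = wells without enzyme as full effect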
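PI4K2A activity was measured by ADP-Glo luminescence: enzyme (4 ug/mL stock) and phosphatidylinositol (1.2 mM stock) in Tris pH 7.5/MgCl2/EGTA/Triton X-100 buffer were reacted with ATP (300 microM stock) for one hour at ambient temperature.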
pAkt inh = Akt phosphorylation inhibition; AID 651550; Neuro2A IGF-stimulated pAkt S473 HTRF, 20 min; active compounds read low; activity change, % for hits at 50 µM; 0.32% of 360,000 active; in the data active means activity change below about -80%; inconclusive means mostly about -51% to -80%; further: on the % scale 0 is the no-effect control and ±100 the full control effect
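Neuro2A cells (4,500/well, DMEM with 0.5% FBS) were treated with compound at a single 50 µM final concentration, stimulated with 6 nM IGF for 20 min at 37 °C, and lysed. Phospho-Akt Ser473 was read by HTRF as 665/615 ratio ×10^4.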
LDHA inh = LDHA (human) enzyme inhibition. 0.15% of 480,000 active. activity change, % (values are at about 110 or 230 µM). P00338. purified LDHA, NADH/diaphorase-resazurin fluorescence; active compounds read low; in the data active means activity change below about -30%; inconclusive means mostly about -25% to -30%;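 further: plate controls were DMSO wells for no effect and wells without enzyme for full effect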
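Resorufin fluorescence (ex540/em590), read at 0 and 20 min after diaphorase/resazurin addition, reports the NADH left after a 5 min room-temperature reaction of 2 nM human LDH5 with 0.06 mM NADH and 0.2 mM pyruvate.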
DRD3 agonist = D3 dopamine receptor (human) agonism; D3R DiscoveRx beta-arrestin cells, luminescence, 90 min; max activation, %; 0.58% of 410,000 active; AID 652048; P35462; in the data active means max activation above about 30%; further: 0% is about no effect
Target sequence (P35462 whole entry, looked up): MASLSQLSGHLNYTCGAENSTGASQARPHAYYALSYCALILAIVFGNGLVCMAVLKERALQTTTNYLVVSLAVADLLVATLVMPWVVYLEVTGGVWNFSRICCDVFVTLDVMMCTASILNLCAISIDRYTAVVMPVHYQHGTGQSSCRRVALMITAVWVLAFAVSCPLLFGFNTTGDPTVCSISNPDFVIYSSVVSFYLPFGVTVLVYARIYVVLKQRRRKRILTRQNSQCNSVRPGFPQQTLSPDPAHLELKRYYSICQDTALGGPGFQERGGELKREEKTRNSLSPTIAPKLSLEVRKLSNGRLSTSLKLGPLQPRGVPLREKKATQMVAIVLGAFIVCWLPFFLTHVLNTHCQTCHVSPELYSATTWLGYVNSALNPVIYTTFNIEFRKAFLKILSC
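Cells at 1500/well, incubated overnight, then treated with pinned compounds (dopamine as control) for 90 min at 37 degrees C. DiscoveRx reagent added for 30 - 60 minutes at room temperature; luminescence read.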
D3 antag = blocks the human D3 dopamine receptor; D3R cells, DiscoveRx beta-arrestin luminescence, antagonist mode; active compounds read low; max response, negative = inhibition, %; AID 652054; 2.5% of 360,000 active; in the data active means max response below about -50%; inconclusive means no clear call, values can overlap the other calls; further: on the % scale 0 is the no-effect control and ±100 the full control effect
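Cells plated overnight at 1500 cells/well, then exposed to library compounds with dopamine controls for 90 minutes at 37 degrees C. DiscoveRx reagent added for 30–60 minutes at room temperature; luminescence read, quantitative HTS format.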
RGS4 inhibitor = inhibitors of human regulator of G protein signaling 4. P49798. Transcreener GDP fluorescence polarization, RGS4-accelerated GTP hydrolysis. Potency, µM (series often up to 114 µM), inactives show at the highest dose activity change, negative = inhibition, actives largely listed as inhibitors. 0.039% of 390,000 active. AID 504845; active means well fitted inhibition curve with a large enough effect; inconclusive means small, poorly fitted or top-dose-only effect; inactive means no such curve, though single readings can be large or run the other way; further: potency means the concentration at half of the fitted maximal effect; on the % scale 0 is the no-effect control and ±100 the full control effect; nearly all actives have a fitted effect of over 75% in size
Target sequence (P49798 whole entry, looked up): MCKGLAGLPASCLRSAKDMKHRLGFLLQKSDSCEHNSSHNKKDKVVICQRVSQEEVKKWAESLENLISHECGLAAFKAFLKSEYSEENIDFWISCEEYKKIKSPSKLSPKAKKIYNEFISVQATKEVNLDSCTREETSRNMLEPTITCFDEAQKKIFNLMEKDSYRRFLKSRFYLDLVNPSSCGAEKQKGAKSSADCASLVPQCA
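MLSMR compounds (23 nl, pin-transferred) preincubated 10 min at room temperature with a 500nM (2x) first reagent, then RGS4 at 900nM (2x) plus Transcreener GDP mix added; fluorescence polarization (620/688 nm) read before and after 90 min at 30 °C.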
Starred values were filed as active, the others as inactive; i = inactive; ? = inconclusive; / = no result shown; ! = a repeat was not active; [ ] = another dose, or the depositor's remark. Only some compounds are listed: those with a hit (about 2.8% of all), similar ones and a draw of the others.

SMILES	PI4K2A inh	pAkt inh	LDHA inh	DRD3 agonist	D3 antag	RGS4 inhibitor
CN1CCN(/C=N/c2c(C#N)cnn2-c2ccccc2)CC1	6	i	-2	-11	?	-5%[11.4 µM]
Cc1nccn1C(c1ccccc1)c1ccccc1	-1	i	-34*	12	0	9%
COc1ccc2oc(-c3cccc(NC(=O)c4ccc(Br)o4)c3)nc2c1	/	/	1	/	/	/
Cc1cccc(C(=O)NNC(=O)c2ccc3ccccc3c2)c1	0	i	-38*	8	12	-13%
COc1ccc(N2CCN(C(=O)CN=C3NS(=O)(=O)C(c4ccc(C)cc4)=C3C)CC2)cc1	11	i	1	-8	-79*	-25%
COc1ccc(N2CCN(CC(O)COc3ccc(F)cc3)CC2)cc1 (stereo not drawn)	-4	i	2	-20	-66*	-1%
CCCn1nc(NS(C)(=O)=O)c2cc3cccc(C)c3nc21	3	i	-1	0	-53*	-3%
CCSc1nnc(NC(=O)C(C)(C(F)(F)F)C(F)(F)F)s1	2	i	-4	-2	-11	23%
Cc1ccc(-c2cnn(-c3cccc(C(F)(F)F)c3)c2N)cc1	-1	i	-8	-21	22	8%
O=C(OCCOc1ccc(F)cc1)c1n[nH]c(=O)c2ccccc12	/	/	0	/	/	/
COc1cc(OC)nc(Nc2nc(C(N)CCc3ccccc3)cs2)n1 (stereo not drawn)	6	i	-8	34*	7	/
Cc1sc2ncnc(N3CCN(CCOc4ccc(Cl)cc4)CC3)c2c1C	4	i	5	39*	-27	43%
COc1cc(C(=O)OC2/C=C(\C)CCC3OC3(C)CC(O)[C@@H]2C(C)C)cc(OC)c1OC (stereo partly drawn)	/	/	11	/	/	/
O=C(NC1CCCCCC1)c1ccc2c(Cl)c3c(nc2c1)CCCC3	/	/	-7	/	/	/
Cc1ccc(NC(=O)c2cc3c(s2)CCCCC3)cc1	/	/	8	/	/	/
Cc1nc(Nc2ccc(Cl)cc2)c2nnn(Cc3ccccc3)c2n1	0	i	-13	1	6	?
CCCNc1nc2ccccc2nc1C(=O)Nc1ccccc1	/	/	-7	/	/	/
COP(=O)(OC)c1nc(Cc2ccc(Cl)cc2)oc1NCc1ccc2c(c1)OCO2	/	/	0	/	/	/
Cc1nc2c(o1)CCc1ccccc1C2N1CCN(C)CC1 (stereo not drawn)	1	i	-4	-13	-54*	34%
Cc1nc(Nc2ccc3c(c2)OCO3)c2oc3ccccc3c2n1	-10	i	-5	-3	-54*	-13%
COc1ccc2[nH]c(=O)c(CN(c3ccccc3)S(=O)(=O)c3ccccc3)cc2c1	1	i	5	33*	28	-4%
COc1cc(OCc2ccccc2)c(OC)c(OCc2ccccc2)c1	-2	i	26	40*	28	-9%
O=C(C[C@H]1CC[C@H]2[C@@H](COC[C@@H](O)CN2S(=O)(=O)c2ccccc2)O1)N[C@@H]1CCN(Cc2ccccc2)C1	-1	i	-2	-13	-71*	/
O=C(Nc1ccc2c(c1)CCC2)c1cc(F)c(F)cc1Cl	/	/	5	/	/	/
CCC(=O)c1c[nH]c(C(=O)NCc2cccnc2)c1	-3	i	-5	-10	-22	2%
SMILES	PI4K2A inh	pAkt inh	LDHA inh	DRD3 agonist	D3 antag	RGS4 inhibitor
O=C(/C=C/c1ccccc1)Nc1ccc(CN2CCOCC2)cc1	1	i	-1	2	-7	13%
CCCn1c(CN2CCC(C)CC2)nc2c1c(=O)n(C)c(=O)n2C	/	/	-1	/	/	/
CC(C)c1ccc(NC(=O)c2ccccc2Cl)cc1	/	/	1	/	/	/
O=C(O)CN(CC(=O)O)C1CCCCC1N(CC(=O)O)CC(=O)O (stereo not drawn)	/	/	-17	/	/	/
O=C(Nc1nc(-c2cccc([N+](=O)[O-])c2)cs1)C(c1ccccc1)c1ccccc1	2	i	-1	-3	-53*	18%
O=C(COc1ccccc1)NC(NC(=S)Nc1ccccc1C(=O)O)C(Cl)(Cl)Cl (stereo not drawn)	-1	i	-2	-1	-77*	?
CCOc1cc(/C=C2/SC(=S)N(CC3CCCO3)C2=O)ccc1O (stereo not drawn)	-8	i	-6	-2	-64*	-10%[56.9 µM]
CC1=NN(c2ccccc2)C(=O)C1=Cc1ccccc1	-57*	i	7	-3	?	/
COc1ccc(-c2noc(-c3ccccc3C(=O)NCc3ccco3)n2)cc1	-10	-110%*	-5	5	1	2%
COc1ccc(/C=C2\CCc3ccccc3C2=O)cc1Cn1nc(C)cc1C	3	i	4	1	-79*	-16%
NCc1cc2c3c(c1)CCCN3CCC2	-14	i	12	10	-65*	-11%
O=C(CC1Sc2ccccc2NC1=O)NNc1cc(Cl)ccc1Cl (stereo not drawn)	10	i	-10	36*	47	-9%
CSCCCNC(=S)NC1CCSc2ccccc21 (stereo not drawn)	/	/	-2	/	/	/
CC(=O)CC1(O)C(=O)N(CN2CCN(c3ccccc3)CC2)c2ccccc21 (stereo not drawn)	0	i	-1	-24	-58*	3%
O=C(CCCn1c(=O)c2ccccc2n(Cc2ccccc2)c1=O)NCc1ccco1	5	i	-7	-3	?	9%
CCN(c1ccccc1)S(=O)(=O)c1ccc(Cl)c(C(=O)NC2CCN(Cc3ccccc3)CC2)c1	2	i	-2	-26	?	-5%
COc1ccc2c(c1)CCc1c(C(=O)NC3CCCCC3)noc1-2	3	i	5	35*	28	3%
O=C(O)c1ccc(N=N/C(=N\Nc2ccc(C(=O)O)cc2)c2ccccc2)cc1	-26	i	-6	-29	-53*	11%
Cc1cc(C)cc(NC(=O)CCn2cnc3c2c(=O)n(C)c(=O)n3C)c1	/	/	4	/	/	/
CCOc1cc(OCC)cc(C(=O)NCCN2CCC(n3c(=O)[nH]c4ccccc43)CC2)c1	-1	i	-12	-8	-95*	/
CC(=O)c1ccc(N=Cc2c(O)n(-c3cc(Cl)ccc3N3CCOCC3)c(=O)c3ccccc23)cc1	-13	-120%*	1	-6	0	-2%
Cc1ccc(C(=O)Nc2ccc3c(c2)CCC3)o1	-6	/	10	0	23	7%
Oc1ccc(C=NNc2ccccn2)c(O)c1	-18	i	3	1	-61*	-3%
COc1ccc(-n2nnnc2S(=O)(=O)CC(=O)N2CCCCC2)cc1	57	i	-6	-9	-98*	-35%
N#Cc1cc2c(nc1SCc1ccccc1)CCCCC2	-4	i	-1	0	5	-36%[11.4 µM]
